Measured values taken from PubChem BioAssay (NCI).
Compounds without any hit were thinned out: in the full panel of roughly 83,000, 20% have a hit.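 Plates (96-well) were seeded with cells, treated with compound at one concentration, and incubated for 48 hours before percent growth was determined.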 Unmarked numbers belong to inactive results. Activity calls are given as the source filed them. How the source made its calls: active means growth percent below 10; inactive means the rest.

system: UO-31 renal; experiment: NCI-60 one-dose screen, 48 h (100 = growth as untreated, 0 = no growth, -100 = all killed); settings: 10 µM unless noted

Row | Compound | growth
1 | Cn1ncc2c(C(=O)c3ccc(F)cc3)nc(C(C)(C)C)nc21 | 93.9%
2 | CN1c2ccccc2Sc2cc(/C=N/Nc3ccnc4cc(Cl)ccc34)ccc21 | 84%
3 | COCCOc1ccc2ncc(C#Cc3cncc(C(=O)Nc4ccc(CN5CCN(C)CC5)c(C(F)(F)F)c4)c3)n2n1 | 2.58% (active)
4 | O=C(CCCCCCNC(=O)C(O)(O)C(F)(F)F)Nc1ncc(-c2ccccc2)s1 | -27.9% (active)
5 | CCCCN1C(=O)/C(=c2\sc3n(c2=O)C2C(NN=3)N(CC)C(=O)N2CC)c2cc(C)ccc21 (stereo not drawn) | 75%

system: TK-10 renal; experiment: as above; settings: 10 µM unless noted

Row | Compound | growth [%]
6 | CC(C)=CCC[C@](C)(O)[C@H]1CC[C@]2(C)[C@@H]1CC[C@@H]1[C@@]3(C)CC[C@H](N)C(C)(C)[C@@H]3CC[C@]12C | 127
7 | Cc1cc2nc(C(Cl)Cl)nc(-c3ccc(S(=O)(=O)N(C)C)cc3)n2n1 | 85
8 | CCCCCCNC(=O)Oc1ccc(/C(=C(/C)c2ccc(OC)cc2)c2ccc(OCCN3CCCCCC3)cc2)cc1 | 92.1
9 | Cc1nc(/N=C(N)/N=C(\N)c2cccc(Br)c2)sc1C | 83.3
10 | O=c1nc(Nc2ccc([N+](=O)[O-])cc2O)sc2ccccc12 | 82
11 | C#CCOc1ccc(-c2csc(NC(=O)C=C)n2)cc1NS(=O)(=O)c1cccc2c(N(C)C)cccc12 | 63
12 | COc1ccc(C2CC(c3cccc(OCCCCOc4cccc(C5=NOC(c6ccc(OC)cc6)C5)c4)c3)=NO2)cc1 (stereo not drawn) | 104
13 | Cc1ccc(OCc2occc2C(=O)N2CCOCC2)cc1 | 97.3
